Measured values taken from PubChem BioAssay.
Activity calls are given as the source filed them.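 Rule for the calls, unless noted: active = compounds whose cell count with miR-34 switched on is under 0.7 times the count with it off; inactive = the rest.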

Columns and labels:
[1] = viability loss with induced miR-34 in A549 – imaging, A549 dox-inducible miR-34, nuclei and caspase counts, primary screen (AID 1347080); conditions: A549 miR-34 inducible, Hoechst nuclei count, 48 h; note: test concentration not given here
[2] = MELAS cybrid and Rieske KO viability enhancers – cell-based, MELAS cybrids, Rieske KO mouse fibroblasts, CellTiter-Glo, primary screen (AID 1508586;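 active = mean z-score across replicates of 1.96 or higher in either the MELAS or the Rieske mutant cell line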;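 note: test concentration not given here; z relative to plate mean and SD of compound and empty wells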); conditions: low glucose
[3] = galactose survival enhancers in mitochondrial complex I cybrids – cell-based, galactose medium, ATP luminescence, primary screen (AID 1645843;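 active = z-score of at least 1.8 in each of two replicates, scored against plate mean and spread of sample wells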;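 note: positive z means more ATP and so rescue of galactose-driven cybrid death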); conditions: complex I mutant cybrid cells, 72 h, stronger effect = higher value
[4] = stronger effect = lower value, cell number ratio, induced over uninduced
[5] = measured here: relative caspase fold change +Dox/-Dox
[6] = measured here: total cells with miR-34 induction, stronger effect = lower value
[7] = measured here: total cells without miR-34 induction
[8] = MELAS cybrid survival, CellTiter-Glo 48 h, stronger effect = higher value
[9] = Rieske KO mouse fibroblast survival, CellTiter-Glo 72 h

SMILES | fold change [1, 4] | fold change [1, 5] | cell count [1, 6] | cell count [1, 7] | z-score [2, 8] | z-score [2, 9] | z-score [3]
COCCn1cncc1CNc1nccc(-c2c(C)nn(C)c2C)n1 | 0.881 (inactive) | 0.975 | 8090 | 9180 | -0.172 (inactive) | -0.0475 | -0.325 (inactive)
Cc1nn(C)c(C)c1-c1ccnc(NCCc2nc3ccc(Cl)cc3[nH]2)n1 | 0.924 (inactive) | 3.32 | 1430 | 1550 | -0.908 (inactive) | 0.453 | -0.38 (inactive)
CN(Cc1cnc2ccccc2n1)C(=O)Nc1n[nH]c(-c2ccco2)n1 | 0.886 (inactive) | 0.927 | 8010 | 9030 | -0.974 | 3.4 | 0.175 (inactive)
O=c1cc(-c2ccncc2)nc(-c2cccc(CN3CCCC(CO)C3)c2)[nH]1 (stereo not drawn) | 0.934 (inactive) | 0.922 | 8470 | 9070 | -0.423 (inactive) | 0.0738 | 0.08 (inactive)
COc1ccc(CCNCC(O)COc2cccc(C)c2)cc1OC (stereo not drawn) | 0.915 (inactive) | 0.555 | 8400 | 9170 | -1.33 (inactive) | 0.533 | -0.99 (inactive)
COc1cc(N(C)CC2COc3ccccc3O2)nc(N)n1 (stereo not drawn) | 0.844 (inactive) | 2.02 | 3500 | 4140 | 0.477 (inactive) | -0.0472 | -0.58 (inactive)
O=C(Nc1c[nH]c2ccccc12)c1cccnc1 | 0.884 (inactive) | 1.08 | 8140 | 9200 | -0.289 (inactive) | -0.312 | 1.14 (inactive)
COc1ccc(CC(N)=O)cc1 | 0.918 (inactive) | 0.564 | 8020 | 8730 | 0.385 (inactive) | 0.663 | -0.175 (inactive)
Cc1cc(-c2csc(Nc3ccc(C(=O)O)c(O)c3)n2)ccc1F | 0.849 (inactive) | 0.325 | 8200 | 9650 | 2.38 (active) | -0.525 | 1.02 (inactive)
Cc1ccc(-n2cc(-c3nc4c(cnn4Cc4cccnc4)[nH]3)cn2)cc1 | 0.858 (inactive) | 2.02 | 7150 | 8340 | 0.697 (inactive) | 0.0385 | -0.445 (inactive)
CC(Nc1nc(N)nc2[nH]ncc12)c1ccc(Cl)cc1 (stereo not drawn) | 0.895 (inactive) | 1.28 | 7110 | 7940 | -0.461 (inactive) | -0.503 | -0.575 (inactive)
CC(=O)N1CCCC(Cn2cnc3scc(-c4cc(C)ccc4C)c3c2=O)C1 (stereo not drawn) | 0.917 (inactive) | 1.14 | 8240 | 8990 | -0.328 (inactive) | -0.378 | 0.155 (inactive)
Cc1nsc(NC(=O)NCc2ccccc2-n2ccnc2C)n1 | 0.866 (inactive) | 1.23 | 9020 | 10400 | 0.0398 (inactive) | -0.281 | -0.575 (inactive)
NC(=O)Cc1c[nH]c2ccccc12 | 0.914 (inactive) | 0.482 | 8170 | 8950 | 0.728 (inactive) | -0.479 | 0.1 (inactive)
c1ccc(-c2ncc(-c3ccn[nH]3)s2)cc1 | 0.881 (inactive) | 0.808 | 8010 | 9090 | 2.65 (active) | -0.462 | -0.185 (inactive)
COc1ccccc1-c1ccc(C(=O)O)o1 | 0.892 (inactive) | 0.465 | 8930 | 10000 | -1.1 (inactive) | 0.506 | 1.07 (inactive)
O=C(C=Cc1ccc(O)c(O)c1)NCCc1ccc(O)cc1 | 0.861 (inactive) | 0.612 | 8240 | 9580 | -0.586 (inactive) | -0.131 | 0.38 (inactive)
Cn1nc(NC(=O)Cn2ccc(-c3ccco3)n2)c2ccccc21 | 0.861 (inactive) | 2.39 | 7120 | 8270 | 1.07 (inactive) | 0.074 | 0.205 (inactive)
c1ccn2cc(CCNc3ncnc4nc[nH]c34)nc2c1 | 0.837 (inactive) | 1.9 | 8280 | 9890 | -0.607 (inactive) | -0.578 | -0.4 (inactive)
CN1CCN(c2ncnc3sccc23)CC1=O | 0.928 (inactive) | 1.32 | 9620 | 10400 | -0.0885 (inactive) | -0.276 | -0.54 (inactive)
CCNc1ncc(-c2cc(C(=O)N(C)CCN(C)C)c3cc(F)ccc3n2)cn1 | 0.912 (inactive) | 2.18 | 8760 | 9610 | -0.0763 (inactive) | -0.44 | -0.56 (inactive)
CC(C)(CCl)C(=O)Nc1ccc(C(F)(F)F)cc1 | 0.859 (inactive) | 1.51 | 8340 | 9720 | 0.804 (inactive) | 0.128 | 0.14 (inactive)
COc1ccccc1Cn1ncc2[nH]c(-c3ccccc3OC)nc21 | 0.835 (inactive) | 1.7 | 7580 | 9090 | -0.341 (inactive) | -0.0244 | 2.62 (active)
CN1CCC(CN(C)Cc2ccc(-c3nc(-c4ccncc4)cc(=O)[nH]3)cc2)CC1 | 0.939 (inactive) | 1.26 | 9330 | 9930 | 0.0899 (inactive) | 0.164 | -0.495 (inactive)
